Assay results: ChEMBL document CHEMBL3988442, “University of Dundee, Small-Polar-MMV Screening Library” (2021)
Hit rate of the full screen: of about 38,000 compounds, about 1,200 (3.2%) showed an effect of 50% or more. The median lay at about -58%. For the sample, strong results were picked, then their nearest neighbours and some compounds at random.

These compounds were tested on Plasmodium falciparum (assay: Calibr Malaria Delayed Death Assay SOP). Conditions: concentration 4.99e-06 (unit not given; other assays of the set use mol/L).
Type: functional, organism-based
Parameters: scale not given: in the data most compounds retested in dose-response had high values

SMILES | Percent Effect
CSCC[C@H](NC(=O)CCn1ccc2c(Cl)cccc21)C(=O)O | -54.73%
COc1cccc(-c2cc(C(=O)NCCCn3cnnc3)[nH]n2)c1 | -185.9%
CC(C)(CN1CCC2(CCOCC2)CC1)N1CCOCC1 | -173.8%
CCc1cc(N2CCC(NCCc3ccccc3F)CC2)nc(C)n1 | -10.81%
Cc1nnc(SC2CCc3ccccc3NC2=O)o1 (centres undefined) | -88.91%
COc1ccc(C2OC(COc3ccc(C)cc3)=NN2C(C)=O)cc1 (centres undefined) | -155.6%
O=C(COc1coc(CN2CCCC2)cc1=O)Nc1cc(Cl)ccc1Cl | 79.74%
Cc1cc(C2CCCN2C(=O)Nc2cn[nH]c2)on1 (centres undefined) | -46.01%
CCn1nc(C)c2nc(C)nc(NCCc3ccccc3)c21 | 35.69%
Cc1cc2nc(C(C)C)cc(N3CCN(c4ccc(O)cc4)CC3)n2n1 | -69.46%
Cc1nc(Oc2ccccc2F)sc1C(=O)O | -115.2%
O=C(O)C(F)(F)F.O=C(O)C(F)(F)F.c1cc2c(cc1CN1C[C@@H]3COC[C@@H](N4CCCC4)[C@@H]3C1)OCO2 | 41.71%
Cc1cccc(-c2nc(N)nc3c2CN(C(=O)c2ccncn2)C3C)c1 (centres undefined) | -72.66%
CCn1ncc2c1C(COC)CN(Cc1cnn(C)c1)C2 (centres undefined) | -1.77%
N#Cc1ccc(NCC(O)c2ccco2)c(C(F)(F)F)c1 (centres undefined) | -33.98%
C[C@@H](O)CNc1c(NCc2ccco2)c(=O)c1=O | -66.82%
CC(C)n1ccnc1C1CCN(Cc2ccc(Cl)c(F)c2)CC1 | 33.02%
c1ccc(-c2cc(CN3C[C@@H]4CC[C@H](C3)N(CC3CCC3)C4)on2)cc1 | 88.08%
CN(Cc1ccccc1)CC1CC2(CO1)CN(Cc1cnn(C)c1)C2 (centres undefined) | 50.64%
CN1CCN(C[C@@H]2OC[C@H]3CN(Cc4cccc(F)c4)CC[C@H]32)CC1.O=C(O)C(F)(F)F.O=C(O)C(F)(F)F.O=C(O)C(F)(F)F | 17.46%

SMILES | Percent Effect
Fc1cccc(Cl)c1CNCCCOc1ccccn1 | 9.624%
Cc1nc(CN2CCC3(C2)CN(Cc2ccco2)C3)cs1 | 1.617%
CS(=O)(=O)CCCNC(=O)Nc1sc2ccccc2c1Cl | -18.18%
Cc1ccc(Sc2ccc(CN3CCC4(CCCNC4=O)C3)o2)cc1 (centres undefined) | 71.68%
CCn1cc(CNCC(c2ccc(Cl)cc2)n2cccn2)cn1 (centres undefined) | 59.81%
Nc1nnc(SCc2cc(=O)n3c4c(sc3n2)CCCC4)[nH]1 | -122.1%
N#Cc1cccc(S(=O)(=O)N2CC(CC(=O)O)c3ccccc32)c1 (centres undefined) | -122.6%
CN(CCO)CC1COCCN1C(=O)C1(c2cccs2)CCCC1.O=CO (centres undefined) | 45.51%
CN(Cc1noc2c1CCCC2)C(=O)Nc1cccc(S(N)(=O)=O)c1 | -16.52%
CN(C)[C@@H]1CCN(S(=O)(=O)C2CC2)[C@H]1Cc1ccccc1.O=C(O)C(F)(F)F | 63.58%
COc1ccc2[nH]cc(-c3ccnc(NC4CCCC4)n3)c2c1 | 56.79%
O=C(c1cc(Cl)ccc1OC1CCN(C2CCCC2)CC1)N1CCCO1 | 51.12%
Cc1nc(CN2CCN(CCCc3ccccc3)CC2)no1 | -34.84%
CC(NC(=O)NCCCN1CCCC1=O)c1ccc(Cl)s1 (centres undefined) | -33.34%
Cc1cccc(CN2CC[C@@H]3O[C@@H](C(=O)N4CCN(C)CC4)C[C@@H]32)c1 | 7.549%
CN(Cc1cccnc1)CC1CC12CCN(c1nncs1)CC2.O=C(O)C(F)(F)F.O=C(O)C(F)(F)F.O=C(O)C(F)(F)F (centres undefined) | -14.98%
O=C(O)C(F)(F)F.O=C1[C@H]2CN(S(=O)(=O)C3CC3)C[C@H]2CN1Cc1cccnc1 | -0.2941%
COc1ccc(S(=O)(=O)NCC(c2cccn2C)N(C)C)c(C)c1 (centres undefined) | 47.32%
CCSc1nnc(CCNC(=O)OC(C)(C)C)o1 | -74.82%
CC(C)NC(=O)CC1CC2(CCN(S(C)(=O)=O)CC2)c2ccccc21 (centres undefined) | -30.05%

SMILES | Percent Effect
Fc1cccc(-n2cc(CN3CCCCC3CCn3ccnc3)cn2)c1 (centres undefined) | 67.59%
Cc1ccccc1CNCc1cc(Cl)ccc1O | 74.83%
CN1CCC2(CC1)CC(NC(=O)c1csnn1)c1ccccc1O2.O=C(O)C(F)(F)F (centres undefined) | -14.05%
CC(C)N1Cc2c(C(=O)N3CCN(C)CC3)nn(C)c2C1 | -111.4%
O=C(c1cccnc1)N1CCC2(CC1)CCN(Cc1ccccn1)C2=O | -24.21%
CN1CCCC(N(C)S(=O)(=O)c2cccc3ncccc23)C1 (centres undefined) | 28.23%
COc1cc(C(=O)NC(C)c2cccs2)cc2c1OCCO2 (centres undefined) | 13.73%
O=C(O)C(F)(F)F.O=C(O)C(F)(F)F.c1cnc(NC[C@H]2OC[C@@H]3CCN(Cc4ccsc4)C[C@@H]32)nc1 | -30.65%
N[C@H]1CN(C(=O)c2cnc3cc(Cl)ccc3c2O)C[C@@H]1C1CC1 | -23.25%
Cc1cc(N(C)CCN(C)C)n2nc(C)cc2n1 | -114.6%
COCCN(c1cc(C)nc2nc(C(F)(F)F)nn12)C1CCCC1 | -69.88%
CCS(=O)(=O)N1CCc2ccc(NC(=O)NC(C)(C)C)cc21 | -106.6%
CCCS(=O)(=O)NCCc1ncc(CC)s1 | -128.9%
CCn1nc2c(cc1=O)CN(CCOc1ccccc1C#N)CC2 | -106.3%
Fc1ccc(CN2CCCC(Cn3cncn3)C2)c2ncccc12 (centres undefined) | -5.261%
CCOc1ccc(C(=O)n2cccn2)cc1 | -77.79%
O=C1N(Cc2cccc(F)c2F)CCCC1(O)CNCC1CCCCC1 (centres undefined) | 73.31%
O=C(COCCOc1ccccc1)NC1CCN(c2ccccn2)CC1 | -45.63%
CN1CC(=O)N(c2ccccc2)CC12CCN(C(=O)c1cnccn1)C2.O=C(O)C(F)(F)F (centres undefined) | -66.28%
